Screening results as filed in PubChem BioAssay.
D1 antag: human D1 dopamine receptor antagonism | HEK293 TREx D1 cells, calcium flux, dopamine EC80; stronger effect = lower value | activity change, negative = inhibition, % at 10 µM | 3.2% of 360,000 active; in the data active = activity change below about -30%
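Using tetracycline-induced force-coupled D1 Hek293 cells and a calcium dye, signals were followed for 180 s after compound, then for 180 s after EC80 dopamine, to detect inhibitors.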
D1 potentiator: human D1 dopamine receptor positive modulation; AID 504651; P21728; 0.036% of 360,000 active; potentiation, % at 10 µM; HEK293 TREx D1 cells, calcium flux, dopamine EC20 potentiation; in the data active = potentiation above about 30%
D3 ag: activates the human D3 dopamine receptor | P35462 | D3R DiscoveRx beta-arrestin cells, luminescence, 90 min | max activation, % | 0.58% of 410,000 active; in the data active = max activation above about 30%
Target sequence (P35462 whole entry, looked up): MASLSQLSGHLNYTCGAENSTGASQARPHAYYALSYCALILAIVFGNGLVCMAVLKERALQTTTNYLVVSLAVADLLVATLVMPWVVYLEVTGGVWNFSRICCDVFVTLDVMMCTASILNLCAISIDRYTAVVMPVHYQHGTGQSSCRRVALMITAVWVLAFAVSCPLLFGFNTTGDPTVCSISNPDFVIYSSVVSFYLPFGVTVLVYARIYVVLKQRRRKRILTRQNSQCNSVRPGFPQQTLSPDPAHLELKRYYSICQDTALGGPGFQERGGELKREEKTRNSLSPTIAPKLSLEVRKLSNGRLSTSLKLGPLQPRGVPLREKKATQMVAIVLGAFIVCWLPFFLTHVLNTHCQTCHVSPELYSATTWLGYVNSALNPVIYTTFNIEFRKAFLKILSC
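Cells at 1500/well, incubated overnight, then treated with pinned compounds (dopamine as control) for 90 min at 37 degrees C. DiscoveRx reagent added for 30 - 60 minutes at room temperature; luminescence read.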
D1 ag: agonists of human D1 dopamine receptor | P21728 | HEK293 T-REx D1 cells, calcium flux, agonist mode | activation, % at 2 µM | 1% of 360,000 active; in the data active = activation above about 30%
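Tetracycline-induced HEK293 TREx D1 cells, force-coupled to calcium signalling, were dye-loaded with a no-wash calcium kit. Compound was pin-added after a 10 s baseline. Fluorescence was read kinetically at 1 cycle/s for 180 s, with calcium rises flagged as agonism.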
D3 antag: blocks the human D3 dopamine receptor; D3R cells, DiscoveRx beta-arrestin luminescence, antagonist mode; stronger effect = lower value; max response, negative = inhibition, %; 2.5% of 360,000 active; in the data active = max response below about -50%; inconclusive = no clear call, values can overlap the other calls
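Cells plated overnight at 1500 cells/well, then exposed to library compounds with dopamine controls for 90 minutes at 37 degrees C. DiscoveRx reagent added for 30–60 minutes at room temperature; luminescence read, quantitative HTS format.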
Each line names hits and unclear results; the compound was inactive in the other large screens. A selection: hits, their analogues and other compounds. The true share with any hit is near 6%.

Cc1cccc(C(=O)NCC(=O)N2CCN(S(=O)(=O)c3ccccc3)CC2)c1	none
CCn1ncc(C2=NOC(C(=O)Nc3cnn(C45CC6CC(CC(C6)C4)C5)c3)C2)c1C (centres undefined)	D1 ag 34
COC1OC2COC(c3ccccc3)OC2C(O)C1NC(C)=O (centres undefined)	none (no result: D1 antag, D1 potentiator, D1 ag)
Cc1nnsc1C(=O)N/N=C/c1ccccc1	none
COc1cc(-c2ccc3c(=O)c4ccccc4sc3c2)cc(OC)c1OC	D3 ag 60 (no result: D1 antag, D1 potentiator, D1 ag)
O=C(c1ccccc1)N1CCCc2ccccc21	none
O=c1[nH]c2ccccc2n1CCCN1CCCCC1	D3 antag -61
Cc1ccc(Cl)cc1NC(=O)N1CCN(C)c2ncccc21	none (no result: D3 antag)
CN(Cc1ccccc1)c1ccc(-c2nc(-c3ccncc3)no2)cc1[N+](=O)[O-]	D3 ag 57 (no result: D3 antag)
O=C1c2cc([N+](=O)[O-])cc3cc([N+](=O)[O-])cc(c23)C(=O)N1c1ccccn1	D3 antag -76
CCCCn1c(-c2cccc(Br)c2)nc2cc3[nH]c(=O)c(C(C)C)nc3cc21	D3 ag 63
O=C(Nc1ccccc1)c1cccc(S(=O)(=O)Oc2ccc([N+](=O)[O-])cc2)c1	D1 antag -30
COc1ccc(CCNC(=O)c2cccs2)cc1OC	none
Cc1ccc2nc(Cc3ccc(N)cc3)oc2c1	D1 antag -31
Cn1cnnc1SCC(=O)c1ccc(O)c(O)c1	D3 ag 39
Cc1ccc(C(NC(=O)/C=C\c2ccc3c(c2)OCO3)C(=O)Nc2ccc3c(c2)OCO3)cc1 (centres undefined)	D3 antag -88.4
CCOC(=O)c1[nH]c(C)c(CCC(=O)Nc2cc(Cl)ccc2C)c1C	none (no result: D3 antag)
COc1ccc(C)cc1NC(=O)C1CCC(CNS(=O)(=O)c2ccc3c(c2)CCCC(=O)N3)CC1 (centres undefined)	none (no result: D3 antag)
COC(=O)Cc1ccc(N(Cc2ccccc2F)S(=O)(=O)c2ccc(Cl)cc2)cc1	D3 antag -56
Cc1ccc(NC2=CC(=O)C(=O)c3ccccc32)cc1	D3 antag inconclusive
CCOc1ccc(NC(=O)c2c(NCc3ccc(C)o3)sc3c2CCCCC3)cc1	none (no result: D3 antag)
CCc1cc2c(=O)[nH]c(N3CCCC3)nc2s1	none
COCCNC(=O)c1ccc(CSc2nc3ccccc3s2)cc1	D1 antag -33.8
CCN(CC(=O)Nc1c(F)cccc1F)C(=O)Cc1c(C)nc2ccccc2c1C	D1 antag -49
COc1ccc(C2=NN(C(=O)c3ccco3)C(c3cccs3)C2)cc1OC (centres undefined)	none (no result: D1 antag, D1 potentiator, D1 ag)
CCn1ncc(C2=NOC(C(=O)NCC(C)C)C2)c1C (centres undefined)	none
CCCn1c(SCC(=O)N2CCOCC2)nnc1-c1ccncc1	none
CNC(=S)NNC(=O)CCn1nc(C)c(Br)c1C	D3 antag inconclusive
COc1ccc2c(c1)CCC/C2=N/OC(=O)c1ccccc1OC	D1 antag -33
CCOc1ccc(N=Nc2ccc(N)cc2N)cc1	none (no result: D1 antag, D1 potentiator, D1 ag, D3 antag)
Cc1cccc(OCCNC(=O)c2cncc(Br)c2)c1	none
COc1ccc(N2CCN(CCCn3c(=S)[nH]c4ccccc4c3=O)CC2)cc1	D3 antag -75
O=C(Nc1ccc(OCC(F)(F)C(F)F)cc1)c1ccncc1	D1 antag -32
O=C(NCc1ccc2c(c1)OCO2)c1ccc(NC(=O)C2CCCO2)cc1 (centres undefined)	D3 antag inconclusive
Cc1cc(C)cc(N2C(=O)CC(n3nc(C)cc3C)C2=O)c1 (centres undefined)	D1 antag -43
Cc1ccccc1NC(=O)C(C)OC(=O)C1CCCO1 (centres undefined)	none (no result: D1 antag, D1 potentiator, D1 ag)
Clc1ccc(-c2noc(-c3cccnc3NCc3ccco3)n2)cc1	none (no result: D3 antag)
CC(=O)Nc1ccc(NS(=O)(=O)c2c(C)nc3sccn3c2=O)cc1	none (no result: D3 antag)
Cn1c(-c2ccc(F)cc2)cnc1NCc1cccc(F)c1	D3 antag inconclusive
Cc1ccc(/C=C/C(=O)Nc2ccc([N+](=O)[O-])cc2)o1	D1 antag -46
CCC(C)NCCOCCOc1ccc(Cl)cc1Br (centres undefined)	D3 antag -83
O=C(Nc1c(C(=O)N2CCC(N3CCCCC3)CC2)oc2ccccc12)c1ccc(F)cc1	none
CN1CCN(C(=O)/C(=C/c2cccs2)NC(=O)c2ccco2)CC1	none
Cc1ccc(S(=O)(=O)NCCC(c2ccccc2)c2ccco2)cc1 (centres undefined)	none
O=C(COC(=O)c1ccc([N+](=O)[O-])o1)Nc1cccc(S(=O)(=O)N2CCCCC2)c1	D1 antag -31
O=C(c1cccc(C(F)(F)F)c1)C1CCCN(C(=O)CCCn2cncn2)C1 (centres undefined)	none
Cn1c(C(=O)N2CCN(c3ccc(Cl)cc3)CC2)cc2c(=O)[nH]c3ccccc3c21	none
Cc1ccc(S(=O)(=O)Nc2ccc(Cl)cc2O)cc1	none (no result: D1 antag, D1 potentiator, D1 ag)
O=C(CCNC(=O)Cn1ccc2ccccc2c1=O)NCCN1CCN(c2cccc(Cl)c2)CC1	D3 antag -61
CN(Cc1cnc2nc(N)nc(N)c2n1)c1ccc(C(=O)NC(CCC(=O)O)C(=O)O)c2ccccc12 (centres undefined)	none (no result: D1 antag, D1 potentiator, D1 ag)
CN(Cc1ccccc1)c1oc(COc2ccccc2F)nc1C#N	D1 antag -33.0 (no result: D1 potentiator)
CCC(C)(CC(=O)O)CC(=O)Nc1cc(C(F)(F)F)cc(C(F)(F)F)c1 (centres undefined)	D3 ag 32
S=c1[nH]nc(-c2cccnc2)n1/N=C/c1ccco1	D3 antag -50
CC1CCN(c2ccc(-c3cccc(NC(=O)C(F)(F)F)c3)nn2)CC1	D1 antag -54.6
COCCCNC(=O)CCc1c(C)nc2cc(-c3ccc(Cl)cc3)nn2c1C	D1 antag -54 (no result: D3 antag)
COc1ccccc1NS(=O)(=O)c1cccc(NC(=O)Nc2ccc(Cl)cc2)c1	none
Cc1cc(C)nc(-n2nc(C)c3c2N(Cc2ccccc2)C(=O)CC3c2ccc(Cl)cc2)n1 (centres undefined)	none (no result: D3 antag)
O=S(=O)(c1ccc2ccccc2c1)n1nc(-c2ccco2)nc1NCc1ccc(F)cc1	none (no result: D3 antag)
CCCCCc1ccc(C)cc1O	none (no result: D1 antag, D1 potentiator, D1 ag, D3 antag)
C#CC(=O)N(c1ccc(OC)c(OC)c1)C(C(=O)NC1CCCC1)c1cccs1 (centres undefined)	D3 antag -72
N#CC1=C(N)SC(C(=O)c2ccccc2)C1c1cccs1 (centres undefined)	none
O=C(/C(=C\c1ccccc1)c1nc2ccccc2[nH]1)c1ccc(Cl)cc1	D3 antag -71.5
CCOC(=O)N1CCN(CCC(=O)Nc2cccc(Cl)c2C)CC1	none
COc1cc(NC(=O)COc2ccc(Cl)cc2)ccc1-c1cc2ccccc2oc1=O	D1 antag -41
CCOC(=O)c1ccc(NC(=O)CC2S/C(=N/N=C/c3c[nH]c4ccccc34)NC2=O)cc1 (centres undefined)	D1 antag -36
CCOc1c2ccc(C(=O)NCc3ccc4c(c3)OCO4)cc2nn1CC	D3 antag -52.5
CC(=O)Nc1ccccc1-c1nc2ccccc2n(C(C)C(=O)Nc2ccccc2C(F)(F)F)c1=O (centres undefined)	none (no result: D3 antag)
O=C(C[n+]1cc(-c2ccc(Cl)cc2)n2c1CCC2)Nc1nc(-c2ccc(F)cc2)cs1	none
